According to ChEMBL document CHEMBL4513216, “Probing the Open Global Health Chemical Diversity Library for Multistage-Active Starting Points for Next-Generation Antimalarials” (ACS Infect Dis, 2020):
The campaign covered roughly 69,000 compounds. About 8,600 (12%) showed an effect of 50% or more. What follows is part of a selection rich in strong results, with near analogues and random picks from the rest.

tested on: Plasmodium berghei; assay: Screen against P. berghei liver stage (PbLuc), transformed with Luciferase, at 10uM; format: functional, HepG2; details: tested at 10 uM

| SMILES | INHIBITION [%] |
| --- | --- |
| Cc1nc(C2CCCN(C(=O)CO)C2)cc(N2CCOCC2)n1 (stereo not drawn) | -1.53 |
| CCS(=O)(=O)CCCN1CCSCC1c1ccc(Cl)cc1 (stereo not drawn) | 56.5 |
| O=C(c1n[nH]c2c1CN(C1CCOC1)CC2)N1CCCC1 (stereo not drawn) | 12.4 |
| COc1cccc2c1N(CC(=O)Nc1ccc(Br)cn1)CCC2 | 66.7 |
| O=C(c1ccn(-c2cccc(Cl)c2)n1)N1CCN(CCO)CC1 | -12.2 |
| CCOCC1CN(c2ccncn2)Cc2cnn(CC3CC3)c21 (stereo not drawn) | -8.19 |
| COc1cc(N2CCN(Cc3ccc(C)o3)C(CCO)C2)nc(N)n1 (stereo not drawn) | 35.2 |
| Cc1ncc2c(n1)CCCC2NC(=O)c1ccccc1C(=O)O (stereo not drawn) | 11.6 |
| Cc1nc(C(C)C)sc1C(=O)NS(=O)(=O)c1ccc(C#N)cc1 | 39.5 |
| CCn1nc(C)c(S(=O)(=O)Nc2ccccc2C(=O)OC)c1C | 29.7 |
| O=C(c1ccco1)N1Cc2cnn(CC3CC3)c2C(COCC2CC2)C1 (stereo not drawn) | 50.4 |
| c1ccc(-c2nnc([C@H]3CCN(C4CCC4)C3)o2)cc1 | 46.4 |
| CCOc1cccc(C(=O)N2C[C@@H]3CC[C@H]2CN(C(=O)C2CCC2)C3)c1 | 27.6 |
| CC(C)NC(=O)C1CN(Cc2ccc(F)cc2)CC12CCOCC2 (stereo not drawn) | -15.7 |
| O=C(Nc1nc2c(s1)CNCC2)C1CC1 | 52.7 |
| O=C(NCc1nncn1C1CCCCC1)C1COc2ccccc2C1 (stereo not drawn) | 32.4 |
| CN1CCCN(c2nccc(-c3c[nH]nc3-c3ccncc3)n2)CC1 | 42.6 |
| Cc1nc(CN2CCCC(NCc3ccc4ccccc4c3)C2)no1 (stereo not drawn) | 41.5 |
| CCC(=O)Nc1nnc(CCOc2ccccc2OC)s1 | -23.8 |
| CCC(=O)N1CCC(c2nc(N3CCOCC3)ncc2S(C)(=O)=O)CC1 | 36 |
| CC(C)Oc1ncccc1CNC(=O)N1CCC(n2cccc2)CC1 | -69 |
| COCCc1noc(CN2CCOC(Cn3cc(C)cn3)C2)n1 (stereo not drawn) | -90.9 |
| COCCN1CCC2(CC1)CN(Cc1cccc(C)n1)C(=O)CO2 | 7.53 |

| SMILES | INHIBITION [%] |
| --- | --- |
| CC(=O)Nc1ccc(CNc2ccn(Cc3ccccc3)n2)cc1 | -51.8 |
| CCOC(=O)C1(CCOC)CCN(Cc2nccn2CC)CC1 | 28.7 |
| Cc1cc(C(=O)N2CC[C@H](N3CCN(C)CC3)[C@H](CCCO)C2)n(C)n1 | -27.5 |
| CCCS(=O)(=O)N1C[C@H](N(C)Cc2ccco2)[C@@H]2OCCC[C@@H]21 | 40.4 |
| CCOC1CCN(C(=O)c2csc(S(N)(=O)=O)c2)CC1 | 62.4 |
| Cc1cc2nc(C3CCCCC3)c(-c3ccnc(NCCO)n3)cn2n1 | 20.4 |
| CCc1noc(CNC2CCCN(Cc3noc(C4CC4)n3)C2)n1 (stereo not drawn) | -6.14 |
| Cc1cc(C)c2c(N3CCN(Cc4ncccc4C)CC3)ncnc2n1 | 58.1 |
| Cc1ncncc1-c1ccnc(N(C)C)n1 | 4.08 |
| OCCN1CCCC(c2nccnc2Oc2ccc(F)cc2)C1 (stereo not drawn) | 20.8 |
| Cc1cc(CNc2ccc(C(F)(F)F)cc2)no1 | 30.4 |
| O=C(CC1CCCC1)Nc1ccc(-n2cc(Br)cn2)nc1 | 24.8 |
| O=C1N(Cc2cccc(F)c2)CCC12CCCN(c1ncc(F)cn1)C2 (stereo not drawn) | 8.66 |
| Cn1ccnc1CN(CCCO)C1CCCc2ccccc21 (stereo not drawn) | -26.8 |
| CCc1cc(N2CCC(NC(=O)CCC3CCCO3)CC2)ncn1 (stereo not drawn) | 37.6 |
| O=S(=O)(c1cccnc1)N1CCN(Cc2nc(-c3ccco3)cs2)CC1 | 33.4 |
| Cn1ncc(NCc2cccc(OCC(F)(F)F)c2)c(Cl)c1=O | 99.6 |
| Cc1occc1C(=O)N1Cc2nccn2CC(CN(C)C)C1 (stereo not drawn) | 44.8 |
| CCSc1cc(C(=O)NCCNC(=O)N(C)C)ccn1 | -22.8 |
| CC(C)(C)NC(=O)CN1CCCNCC1 | 74.9 |
| Cc1cc(-c2nn(C)c(Cl)c2CN2CC[C@H](CO)[C@@H](O)C2)no1 | 36.7 |
| Cc1nc(C)c(CCNC(Cc2ccncc2)C(F)(F)F)s1 (stereo not drawn) | 48.5 |
| Cc1ccc(N2CCC3(CCCN3Cc3ccn(C)n3)CC2)nn1 | 53.9 |

| SMILES | INHIBITION [%] |
| --- | --- |
| Cc1nn(C)c(C)c1C(=O)NC(C)CC(=O)c1cccs1 (stereo not drawn) | 61.4 |
| Cc1nc(CN2CCN(Cc3nccn3C)CC2)no1 | 33.7 |
| c1csc(CN2CCCn3cnc(COCC4CC4)c3C2)n1 | 37.8 |
| CN(C)CCOCC1CN(Cc2ccoc2)Cc2nnn(C)c21 (stereo not drawn) | 18.5 |
| COCCN(Cc1ccc(C)cc1)CC1CCOC1 (stereo not drawn) | 67.4 |
| CC(C)c1nnsc1CNC(=O)C1CCN(C(=O)C2CCC2)CC1 | 44.6 |
| COc1ccccc1S(=O)(=O)N1CCN(C)[C@@H]2CS(=O)(=O)C[C@@H]21 | 39.6 |
| CCn1nc(C)c(-c2cncn2Cc2ccccc2CN(C)C)c1C | 34.1 |
| CC(C)c1n[nH]c(C2CN(C(=O)c3cc(Cl)c[nH]3)CCO2)n1 (stereo not drawn) | -17.4 |
| CCOC(=O)Cn1c(=O)nc(N)c2c(-c3ccc(OC)cc3)csc21 | 18.3 |
| NC(=O)c1ccc(C2CN(Cc3ccc(F)cc3)CCO2)nc1 (stereo not drawn) | 31.3 |
| Cn1cnnc1C1CCN(C(=O)CCCOc2ccccc2)CC1 | 28.8 |
| COc1cc(OC)cc(C2NC(=O)CN2Cc2ccc(Br)cc2)c1 (stereo not drawn) | 45.6 |
| COCC(=O)N1CCC2(CCCN(Cc3ccc(Cl)cc3)CC2)CC1 | 17.6 |
| Cc1ncc(-c2ccnc(N3CC[C@H](O)C3)n2)c(-c2cccnc2)n1 | -13.7 |
| CN1CCn2c(-c3cnn(C)c3)cnc2C12CCN(CC1CC1)CC2 | 0.804 |
| O=C(Nc1cccnc1-n1cc(Cl)cn1)C1CC1 | 41.5 |
| CCC(C(=O)NCC1=CCN(C)CC1)c1ccccc1 (stereo not drawn) | 8.7 |
| CC(C)OCCN1CCC(C(=O)c2cc(F)ccc2F)CC1 | -13.5 |
| Cc1cnc(C)c(N2CCC(c3nccn3Cc3cscn3)CC2)n1 | 8.51 |
| COc1ccc(C[C@H]2CN(Cc3ccoc3)CC[C@H]2OC)cc1 | 63.3 |
| CC(=O)N(Cc1ncc(C)o1)C1CCN(CCc2cnn(C)c2)C1 (stereo not drawn) | -36.1 |
| COc1ccc(CCNC(=O)NCC(O)c2cccc(F)c2)cc1 (stereo not drawn) | 12.7 |

| SMILES | INHIBITION [%] |
| --- | --- |
| Cc1ccc(CN2CCc3[nH]nc(C(=O)N4CCNC(=O)C4)c3C2)s1 | 18.7 |
| CCOc1ccc(C#N)cc1NC(=O)N1CCC(n2cncn2)CC1 | -31.4 |
| Cc1ccc(CNC(=O)NC2CCCc3c2cnn3CCO)cn1 (stereo not drawn) | 53.4 |
| Cc1c(C(=O)N2CCN(C)[C@@H]3CS(=O)(=O)C[C@@H]32)[nH]c2ccc(F)cc12 | 43 |
| FC(F)(F)c1ccc2nc([C@H]3CCN(C4CCC4)C3)[nH]c2c1 | 39.2 |
| CCC1(C(=O)O)CCCN(C(=O)c2ccc(N3CCN(C)CC3)cc2)C1 (stereo not drawn) | 33.7 |
| CN(Cc1ccccc1C(F)(F)F)C(C(N)=O)c1ccccc1 (stereo not drawn) | 36.3 |
| c1cc(CN2CC[C@@H]3CN(c4cncnc4)C[C@@H]3C2)ccn1 | 27.6 |
| NC(=O)c1cnc(NC2CC2)nc1CCNC(=O)Cc1ccccc1 | -50.3 |
| CC(=O)c1c(F)cccc1NCC(O)C(C)(C)C (stereo not drawn) | 30.5 |
| Cc1cc(C)cc(NCCC(=O)NCc2cccnc2N(C)C)c1 | 23.7 |
| CN(C)C(c1ccccn1)C1CCC(CNC(=O)C2CCCC2)CC1 (stereo not drawn) | 14.6 |
| O=C(Nc1ccccc1)N1C2CCC(O)(CC2)C1CO (stereo not drawn) | 44.9 |
| Cc1nc(CCCNC(=O)Nc2ccc(F)cc2F)n[nH]1 | 56.5 |
| Cc1csc(CNC(=O)NC(C)c2ccc3c(c2)CCC(=O)N3)n1 (stereo not drawn) | 9.64 |
| Cn1cc(CC2CC(=O)N(Cc3ccc(Cl)cc3)C2=O)cn1 (stereo not drawn) | 8.12 |
| Cn1nc(C2CCCN(C(=O)Cc3ccsc3)C2)c2nccnc21 (stereo not drawn) | 48.3 |
| CCN(CC)CCCNC(=O)C(C)n1cc(Br)cn1 (stereo not drawn) | -1.33 |
| CCc1n[nH]c(C2CN(C(=O)CCn3ccccc3=O)CCO2)n1 (stereo not drawn) | -22.9 |
| CC(C)c1ccc(C(O)CN2CCN(Cc3nccn3C)CC2)cc1 (stereo not drawn) | -65.3 |
| Cc1cc(NC(=O)CNCc2csc(-c3ncccn3)n2)ccc1Cl | 18 |
| CC(=O)NCc1nnc2n1CCN(c1ncnc3c1CCC3)CC2 | 56.1 |
| O=S(=O)(Cc1ccccc1F)NCCN1CCOCC1 | -11.9 |

| SMILES | INHIBITION [%] |
| --- | --- |
| CN(Cc1cccnc1)[C@@H]1CN(C(=O)c2ccco2)[C@@H]2CCCO[C@H]12 | 3.17 |
| CCCNC(=O)c1ccc(S(=O)(=O)NC2(COC)CCCC2)cc1 | 56.3 |
| Fc1ccc2[nH]c([C@H]3CCN(C4CCOCC4)C3)nc2c1 | 31.2 |
| Cn1c(CN2CCCC2)nnc1C1CCCN(C(=O)CN2CCCC2)C1 (stereo not drawn) | 21.2 |
| COCCOCCNC(=O)N1CCc2c(F)ccc(F)c2C1 | 5.38 |
| Cc1cc(C2NC(=O)CN2Cc2ccc(Br)cc2)cc(C)c1O (stereo not drawn) | 60.4 |
| CN(C)C(=O)C1CCN(C2CCN(CC3CCC3)CC2)CC1 | 26.5 |
| O=C(COC[C@H]1CC[C@H]2[C@H](CCN2c2ccccn2)O1)N1CCCC1 | -37.4 |
| Cc1cnn(CCNCC(O)COc2ccc(F)cc2)c1 (stereo not drawn) | 54.4 |
| Cc1cc(-c2nn(C)c(Cl)c2CN2CCC3(CC2)[C@H](O)C[C@@H]3O)no1 | 50.3 |
| CC(C)c1ccc(O)c(C(=O)N2CCN(Cc3cscn3)CC2)c1 | 54.9 |
| Cc1cc(CN(C)C(=O)NCc2ccco2)no1 | 14.1 |
| Cc1cccc(C(=O)N2C[C@@H]3OCCN(c4ncccn4)[C@@H]3C2)n1 | 16.6 |
| O=C(NCC1(O)COCCN(Cc2cccc(O)c2)C1)c1cnccn1 (stereo not drawn) | -25.3 |
| Cc1ccsc1CNC(=O)Nc1ccn(CCN2CCOCC2)n1 | 64 |
| CCN(CC)C(=O)C1CCCN(c2ncnc3oc(C)nc23)C1 (stereo not drawn) | 3.46 |
| Cn1cnc2c1C(C(=O)N1CCCC1)N(CC1CC1)CC2 (stereo not drawn) | 0.804 |
| O=C(Cn1cnc2cc3c(cc21)OCCCO3)NC1CCCCC1 | 13.7 |
| CC(=O)N1N=C(c2ccco2)OC1C(=O)NCCc1ccc(F)cc1 (stereo not drawn) | -50.8 |
| CNc1cc(C2CCCN(S(=O)(=O)c3cn[nH]c3)C2)ccn1 (stereo not drawn) | 28 |
| Cc1nccn1CCCn1cncc1-c1ccc2c(c1)CCC(C)N2C (stereo not drawn) | 87.7 |
